In ChEMBL document CHEMBL3988442, “University of Dundee, Small-Polar-MMV Screening Library” (2021):

Columns and labels:
[1] = molecular target: T1, Aspartate--tRNA(Asp/Asn) ligase (Mycobacterium tuberculosis (strain ATCC 25618 / H37Rv)) (UniProt P9WFW3); experiment: Assay for Asp RNA synthetase-1 from Mycobacterium tuberculosis; format: functional; design: scale not given: direction of the effect not stated beside the values; conditions: 30 µM; further: in the data most compounds retested in dose-response had high values
T1 sequence (whole entry): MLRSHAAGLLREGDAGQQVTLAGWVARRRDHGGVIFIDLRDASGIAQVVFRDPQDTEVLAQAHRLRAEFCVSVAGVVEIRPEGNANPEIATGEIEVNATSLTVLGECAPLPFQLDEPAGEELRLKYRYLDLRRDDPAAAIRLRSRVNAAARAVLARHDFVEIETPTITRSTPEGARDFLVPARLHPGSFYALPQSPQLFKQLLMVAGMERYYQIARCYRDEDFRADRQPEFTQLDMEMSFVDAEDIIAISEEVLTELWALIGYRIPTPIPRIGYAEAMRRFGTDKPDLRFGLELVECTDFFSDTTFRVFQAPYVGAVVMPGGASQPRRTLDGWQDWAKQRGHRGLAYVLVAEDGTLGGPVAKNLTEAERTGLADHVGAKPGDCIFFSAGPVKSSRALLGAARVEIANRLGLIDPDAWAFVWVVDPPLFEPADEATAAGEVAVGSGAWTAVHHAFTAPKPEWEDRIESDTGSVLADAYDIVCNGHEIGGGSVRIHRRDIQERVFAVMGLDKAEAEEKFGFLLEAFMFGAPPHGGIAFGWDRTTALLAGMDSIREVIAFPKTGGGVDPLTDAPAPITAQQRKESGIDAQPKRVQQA

[2] = molecular target: Shiga toxin 2 (Escherichia coli O157:H7) (UniProt P09385+P09386); experiment: E. coli 0.157:H7 Shiga Toxin SOP - stx2 screening assay; format: functional; design: scale not given: direction of the effect not stated beside the values; conditions: 30 µM

| SMILES | Percent Effect [1] [%] | Percent Effect [2] [%] |
| --- | --- | --- |
| CN1CCOC(CNCc2cccc(OCC(F)(F)F)c2)C1 (configuration not stated) | -2.34 | 2.68 |
| CN(C)S(=O)(=O)N1CC[C@]2(C[C@H](Oc3cccnc3)CO2)C1 | 9.53 | -27.2 |
| c1ccc(-c2ncc(CNC3CCc4ncnn4C3)cn2)cc1 (configuration not stated) | -0.626 | 13.4 |
| CCn1ccnc1CNCC1CCCN1c1cc(NC)ncn1 (configuration not stated) | 1.78 | -12.7 |
| O=C1[C@@H]2CCN(Cc3ccncc3)C[C@@H]2OCCN1c1ccccc1 | -1.46 | -5.4 |
| CCn1cnnc1C1CCN(C(=O)c2cnc(C3CC3)s2)CC1 | -8.99 | -7.13 |
| CCc1nc(CN2CCCC(NCc3cnn(C(C)(C)C)c3)C2)no1 (configuration not stated) | -3.23 | 2.93 |
| COc1ccc(OCCc2sc(C3(O)CCCNCC3)nc2C)cc1 (configuration not stated) | -5.55 | -52 |
| OCCN1CCOC2(CCCN(c3cccc(F)c3)C2)C1 (configuration not stated) | -3.25 | -15.9 |
| CCc1ccc(C(=O)N2CCC(c3nncn3CC)CC2)cc1 | -2.16 | 7.54 |
| COc1ccc(C(=O)NS(=O)(=O)c2cncc(Br)c2)cc1OC | 0.457 | 3.4 |
| CCOc1ncccc1NC(=O)NC1CCN(S(C)(=O)=O)CC1 | 5.32 | -16.8 |
| Cc1ccc(CN2CCCC23CCN(S(=O)(=O)c2ccccc2)C3)o1 (configuration not stated) | 4.14 | 3.29 |
| CC(Cn1ccnc1)NC(=O)NCCc1ccccn1 (configuration not stated) | -8.15 | -8.89 |
| COCCN1C[C@H]2CC[C@@]3(N=C(C)N(CC4CC4)C3=O)[C@H]2C1 | 4.94 | -12.7 |
| O=C(NCc1cccc(F)c1)N1CCC2(CC(=O)N(c3ccsc3)C2)C1 (configuration not stated) | -4.15 | -7.69 |
| c1cnc(NCc2noc3c2CN(CCN2CCCC2)CC3)nc1 | 1.46 | -35.5 |
| CC(C)c1ncncc1C(=O)N1CCN(Cc2cscn2)CC1 | -2.56 | -22.9 |
| CN1CCOC(CNCCc2ccccn2)C1 (configuration not stated) | -3.97 | -10.7 |
| CCCOc1cccc(CNC(=O)CN2CCN(C)CC2C)c1 (configuration not stated) | 2.62 | -7.72 |
| Cc1cccc(CN2CCC3(CCCN(C(=O)NC4CC4)C3)C2=O)n1 (configuration not stated) | 6.63 | -5.22 |
| CC(C)c1cc(C(=O)NCCN2CCCS2(=O)=O)n[nH]1 | -5.19 | -14.6 |
| CNC(=O)[C@H]1CCS(=O)(=O)[C@@H]2CN(Cc3ccc(OC)cc3)C[C@H]12 | -0.605 | 3.61 |

| SMILES | Percent Effect [1] [%] | Percent Effect [2] [%] |
| --- | --- | --- |
| Cc1ncsc1CN1C[C@H](C(=O)N2CCCO2)[C@@H]2CCO[C@@H]2C1 | -1.48 | -4.78 |
| COCc1ccccc1C(=O)N1CCCC(n2nc(C)cc2C)C1 (configuration not stated) | -2.97 | -10.9 |
| Cc1cc(-c2cnn(CCNC(=O)C3CC3)c2C2CC2)on1 | 0.838 | 64.1 |
| Cc1nc(C(=O)N2CCc3c(nc(-c4ccncc4)[nH]c3=O)C2)cs1 | 0.783 | 13.5 |
| O=C(CSCC1CC1)N1CCCC(c2nccn2Cc2ccncc2)C1 (configuration not stated) | -7.86 | 6.34 |
| CN(Cc1cnn(C)c1)C(=O)c1ccc(=O)n(C)n1 | -3.08 | -8.81 |
| Cc1ccc(CC(=O)N2CCOC(c3nc(C(C)(C)C)n[nH]3)C2)cn1 (configuration not stated) | -0.39 | -0.658 |
| COCCO[C@H]1CCN(C(=O)c2ccno2)[C@H]1Cc1cnn(C)c1 | -3.56 | -13.7 |
| CC(C)(N)C(=O)N1CCCC1c1cncc(Oc2ccc(F)cc2)n1 (configuration not stated) | -3.75 | -12.5 |
| CCC(C)(NCC(=O)N(c1ccccc1)C(C)C)c1nc(C)cs1 (configuration not stated) | 1.2 | -25.8 |
| Cc1cc2n(n1)CC(CNC1CCN(Cc3ccccc3C)CC1)CN2 (configuration not stated) | 4.64 | -38.1 |
| COCCO[C@H]1CCN(Cc2cccs2)[C@H]1Cc1cccnc1 | 0.0141 | 9.31 |
| COc1ccc(C2=C(C)C(N3CCc4ccccc43)=NS2(=O)=O)cc1 | -2.38 | -24.6 |
| Cc1cc(C)n(CC2CCCN2C(=O)c2cc[nH]n2)n1 (configuration not stated) | -3.22 | -26.2 |
| COc1ccc(OCc2nc(C(=O)N3CC(O)C3)co2)cc1 | -0.0558 | -45.4 |
| Cc1nc(C2CCCN2CC(=O)N(Cc2ccsc2)C2CC2)no1 (configuration not stated) | 0.787 | 0.717 |
| CC(C)=CCN(C)C1CCCN(Cc2noc(C)n2)C1 (configuration not stated) | 3.23 | 25.2 |
| COc1ccc(CC(=O)N2CCCC2Cn2cccn2)cc1F (configuration not stated) | -0.871 | 15.1 |
| CCc1nccn1C1CCCN(C(=O)CCCNc2ncccn2)C1 (configuration not stated) | -4.79 | 8.61 |
| COc1ccccc1OCc1cc(C(=O)N2CC(O)C2)n[nH]1 | 2.09 | 1.76 |
| Cc1noc(C(C)C)c1C(=O)NS(=O)(=O)c1ccc(Cl)cc1 | -2.79 | 13.7 |
| CC(C)c1ncc2c(n1)CN(Cc1nc(-c3ccoc3)no1)CC2 | 3.7 | -1.63 |
| Cc1cccc(C(=O)Nc2ccc(OC3CCN(C)CC3)cc2)c1 | 0.862 | -60.2 |
